Entries with a potency or affinity are not part of this list. A number with no mark means an inactive call.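 The calls were made as follows: active = CTGF level falls with dose and the fitted half-maximal dose is at most twice the top valid dose; inconclusive = flat fit with 30 to 70% drop, or a poor fit; inactive = the rest.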
test: YAP1 pathway inhibition via CTGF transcript levels, dose response, cell-based, DLD1 colon cancer, RT-qPCR, cherry-pick (AID 1053122); details: DLD1 CTGF mRNA (YAP1 pathway), 24 h; series mostly up to 26 µM; CTGF expression fold change (lower = inhibition): at the top concentration

Structure (SMILES)	CTGF expression fold change (lower = inhibition)
CN(C)C(=O)c1ccc(-c2cccc(-c3nc(C(=O)NCc4ccccc4)cc4c3[C@@H](CCO)N([S@](=O)C(C)(C)C)C4)c2)cc1	1.62 unspecified
O=C(Nc1ccc2c(c1)[C@H]1C[C@@H](CC(=O)N3CCc4ccccc4C3)O[C@H](CO)[C@H]1O2)c1ccc2c(c1)OCO2	0.506 unspecified
COc1ccccc1C(=O)Nc1ccc2c(c1)C(=O)N(C)C[C@H](OC)[C@@H](C)CN(C(C)=O)[C@@H](C)CO2	0.589 unspecified
COc1ccc2c3c(n(C)c2c1)[C@@H](CO)N(Cc1ccncc1)CC31CN(C(=O)Nc2cccc(F)c2)C1	0.843 unspecified
C[C@@H]1CN([C@H](C)CO)C(=O)CCCn2nncc2CO[C@@H]1CN(C)C(=O)c1cc(-c2ccccc2)on1	0.625 unspecified
C[C@@H]1CN([C@H](C)CO)C(=O)c2cccc(NC(=O)c3nc4ccccc4s3)c2O[C@H]1CN(C)C(=O)Nc1ccc2c(c1)OCO2	0.622 unspecified [at 23.5 µM]
CS(=O)(=O)N1CC(=O)N2[C@H](C1)[C@@H](c1ccc(C#Cc3ccc(F)cc3)cc1)[C@@H]2CO	0.547 unspecified
Cc1ccc(S(=O)(=O)Nc2ccc3c(c2)CC(=O)N([C@H](C)CO)C[C@@H](C)[C@@H](CN(C)S(=O)(=O)c2ccccc2)O3)cc1	0.942 unspecified
COCC(=O)N1CC(=O)N2[C@H](CO)[C@@H](c3ccc(C#CC4CC4)cc3)[C@H]2C1	0.97 unspecified
C[C@@H]1CN([C@@H](C)CO)C(=O)c2cccc(NC(=O)c3nc4ccccc4s3)c2O[C@H]1CN(C)C(=O)Nc1ccc2c(c1)OCO2	0.667 unspecified
C[C@H](CO)N1C[C@H](C)[C@@H](CN(C)S(=O)(=O)c2ccc([N+](=O)[O-])cc2)OCc2ccccc2-c2c(n(C)c3ccccc23)C1=O	0.751 unspecified
CO[C@H]1CN(C)C(=O)c2cc(NC(=O)Nc3ccccc3F)ccc2OC[C@H](C)N(CCC(F)(F)F)C[C@@H]1C	0.848 unspecified
C[C@@H]1CN([C@@H](C)CO)C(=O)c2ccccc2-c2ccccc2CO[C@H]1CN(C)C(=O)Nc1ccc(-c2ccccc2)cc1	0.477 unspecified
CC(C)NC(=O)N[C@@H]1CC[C@H](CC(=O)NCCCN(C)C)O[C@@H]1CO	1.05 unspecified
Cc1ccc(S(=O)(=O)N2CC[C@H]3[C@H](CO)Nc4ccc(-c5cccc(C(=O)N(C)C)c5)cc4[C@H]32)cc1	0.486 unspecified
C[C@@H]1CN([C@@H](C)CO)C(=O)c2cc(C#Cc3ccccc3)cnc2O[C@@H]1CN(C)C(=O)c1ccccc1	0.83 unspecified
O=C(Nc1cccc(F)c1)N1CCCCN2[C@H](C1)[C@H](c1ccc(C#Cc3cccnc3)cc1)[C@@H]2CO	0.636 unspecified
Cc1ccccc1-c1ccc([C@H]2[C@@H](CO)N3CCCCN(S(=O)(=O)Cc4ccccc4)C[C@@H]23)cc1	0.556 unspecified
CNC[C@H]1Oc2c(NC(=O)Nc3cccc4ccccc34)cccc2C(=O)N([C@H](C)CO)C[C@@H]1C	0.813 unspecified

Structure (SMILES)	CTGF expression fold change (lower = inhibition)
N#Cc1cccc(-c2ccc3c(c2)[C@@H]2[C@@H](CCN2S(=O)(=O)c2ccc(F)cc2)[C@H](CO)N3)c1	0.556 unspecified
O=C(CC1CC1)N1CC(=O)N2[C@H](CO)[C@@H](c3ccc(C#Cc4cccc(F)c4)cc3)[C@H]2C1	0.722 unspecified
O=C([C@H]1[C@H](CO)[C@H]2Cn3c(ccc(-c4ccc(F)cc4)c3=O)[C@H]2N1Cc1cocn1)N1CCCCC1	1.02 unspecified
CCS(=O)(=O)Nc1ccc2c(c1)C(=O)N(C)[C@H]1CC[C@H](CC(=O)N3CCN(C)CC3)O[C@H]1CO2	0.968 unspecified
COc1ccc2c3c(n(C)c2c1)[C@H](CO)N(S(C)(=O)=O)CC31CCN(C(=O)Nc2cccc(F)c2)CC1	0.819 unspecified
C[C@@H]1CN([C@H](C)CO)S(=O)(=O)c2ccc(C#Cc3ccccc3F)cc2O[C@@H]1CN(C)C(=O)Cc1cccnc1	0.777 unspecified
O=C(Nc1ccccc1)[C@@H]1[C@@H](CO)[C@@H]2Cn3c(cccc3=O)[C@H]1N2C(=O)c1ccc(F)cc1	1.04 unspecified
C[C@H]1CC=CC[C@@H](c2ccc(F)cc2)NC(=O)[C@H](Cc2ccccc2)N(C)C(=O)c2ccccc2O1 (mixture of isomers)	0.44 unspecified
C[C@@H]1CN([C@@H](C)CO)C(=O)Cc2cc(NC(=O)C3CCCCC3)ccc2O[C@@H]1CN(C)Cc1ccc(Cl)c(Cl)c1	0.922 unspecified [at 23.5 µM]
COc1ccc(CN(C)C[C@H]2Oc3ccc(NC(=O)Nc4ccc5c(c4)OCO5)cc3CC(=O)N([C@@H](C)CO)C[C@H]2C)cc1	0.724 unspecified
COc1ccccc1C#Cc1ccc([C@H]2[C@H](CO)N3CCCCN(C(=O)C4CCC4)C[C@@H]23)cc1	0.394 unspecified
C[C@@H]1CN([C@H](C)CO)C(=O)c2ccccc2-c2ccccc2CO[C@@H]1CN(C)Cc1ccc2c(c1)OCCN2C	0.751 unspecified
C[C@H]1CN([C@@H](C)CO)C(=O)c2cccc(NC(=O)c3ccc(-c4nccs4)cc3)c2O[C@@H]1CN(C)C(=O)Nc1ccc(C(F)(F)F)cc1	0.515 unspecified
CCNC(=O)c1cc2c(c(-c3cccc(-c4ccccc4F)c3)n1)[C@@H](CCO)N(C(=O)CC1CC1)C2	0.698 unspecified
C[C@@H]1CN([C@H](C)CO)C(=O)c2ccccc2-c2ccccc2CO[C@@H]1CN(C)Cc1ccccc1C(F)(F)F	0.554 unspecified
Cc1ccc(S(=O)(=O)Nc2ccc3c(c2)C(=O)N([C@H](C)CO)C[C@@H](C)[C@H](CN(C)S(=O)(=O)c2cccs2)OCCCC[C@@H](C)O3)cc1	0.627 unspecified
CC(C)(C)[S@](=O)N1Cc2cc(C(=O)NCCc3ccncc3)nc(-c3cccc(-c4cccc(C#N)c4)c3)c2[C@@H]1CCO	0.654 unspecified
COc1ccccc1S(=O)(=O)N1CC[C@@H]2[C@H]1c1cc(-c3cccc(C#N)c3)ccc1N(C)[C@H]2CO	0.465 unspecified [at 23.5 µM]
COc1cccc(-c2ccc([C@@H]3[C@@H](C#N)N(C(=O)Cc4ccncc4)[C@@H]3CO)cc2)c1	1.22 unspecified

— PubChem BioAssay AID1053122 (Broad Institute, 2014)
